# Source: PubChem BioAssay (National Center for Advancing Translational Sciences (NCATS))
# HP1b chromo inh = HP1-beta chromodomain-methylated histone interaction inhibition; AID 540317; P83916; 0.56% of 390,000 active; Potency, µM (doses to about 114 µM), for inactives: at the top dose activity change, negative = inhibition, usual class: inhibitors; AlphaScreen HP1-beta / biotin-H3K9me3 peptide binding; note: nearly all actives have a fitted effect of over 70% in size
# Target sequence (P83916 whole entry, looked up): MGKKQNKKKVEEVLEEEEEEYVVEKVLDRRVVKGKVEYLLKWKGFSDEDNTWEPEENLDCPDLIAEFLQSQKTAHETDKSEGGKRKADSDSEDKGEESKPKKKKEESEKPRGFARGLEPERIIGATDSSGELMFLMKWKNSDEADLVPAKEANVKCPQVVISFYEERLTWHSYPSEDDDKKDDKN
#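 HP1-beta protein (50 nM final) preincubated 30 min at room temperature with biotinylated H3(1-18)K9me3 peptide (50 nM) in PBS pH 7.4, 0.01% Tween-20, then compound added for 30 min. AlphaScreen streptavidin donor/nickel chelate acceptor beads (10 ug/mL final), 30 min dark, luminescence read.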
# JMJD2A Tudor = inhibitors of human JMJD2A Tudor domain. AlphaScreen JMJD2A-Tudor / H3K4me3 peptide binding. Potency, µM (highest dose often 114 µM), inactives show at the top dose activity change, negative = inhibition, usual class: inhibitors. 4.4% of 390,000 active; note: % is set by controls: 0 for no effect and ±100 for the full control effect; nearly all actives have a fitted effect of over 50% in size
# L3MBTL1 block = blocks human L3MBTL1. Q9Y468. AlphaScreen L3MBTL1–H3K9me1 peptide binding. Potency, µM (titrated, usually from 57.1 µM), without a hit: at the top dose activity, negative = inhibition, most hits filed as inhibitors. 0.66% of 230,000 active. AID 485360; note: % is set by controls: 0 for no effect and ±100 for the full control effect; nearly all actives have a fitted effect of over 60% in size
#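 Read-out is AlphaScreen signal from streptavidin donor and nickel chelate acceptor beads (10 ug/mL final each) bridging L3MBTL1 (50 nM) and biotinylated K9-monomethylated H3(1-15) peptide (75 nM), after 30 min compound exposure at room temperature.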
# BAZ2B block = inhibitors of human BAZ2B bromodomain. AID 504333. AlphaScreen BAZ2B-H3K14Ac peptide displacement. Q9UIF8. 4.4% of 360,000 active. Potency, µM (titrated, usually from 114 µM), for inactives: at the highest dose activity change, negative = inhibition, usual class: inhibitors; note: % is set by controls: 0 for no effect and ±100 for the full control effect; nearly all actives have a fitted effect of over 60% in size
#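 AlphaScreen luminescence quantifies BAZ2B engagement of H3K14Ac peptide; the protein and biotinylated peptide are both at 50 nM final, buffer PBS pH 7.4 with 0.01% Tween-20, all steps at room temperature.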
# G9a inh = G9a (human) methyltransferase inhibition. Q96KQ7. G9a H3K9 monomethylation, AlphaScreen, 2 h. Potency, µM (titrated, usually from 102 µM), for inactives: at the top dose activity, negative = inhibition, actives largely listed as inhibitors. 8.8% of 350,000 active. AID 504332; note: % is set by controls: 0 for no effect and ±100 for the full control effect; nearly all actives have a fitted effect of over 75% in size
# Target sequence (Q96KQ7 913-1193 limits assumed): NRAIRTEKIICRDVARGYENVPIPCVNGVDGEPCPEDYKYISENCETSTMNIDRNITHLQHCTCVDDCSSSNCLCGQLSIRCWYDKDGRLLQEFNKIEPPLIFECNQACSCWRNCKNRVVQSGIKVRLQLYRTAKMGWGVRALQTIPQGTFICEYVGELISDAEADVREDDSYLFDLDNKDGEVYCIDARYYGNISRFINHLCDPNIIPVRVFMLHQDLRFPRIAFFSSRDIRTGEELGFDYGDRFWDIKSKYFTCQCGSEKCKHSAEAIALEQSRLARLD
#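 Signal arises when biotinylated H3K9 peptide, once monomethylated, bridges streptavidin donor and antibody-captured acceptor beads. Enzyme at 20 nM was preincubated 15 min with test compounds; peptide 500 nM and SAM 20 uM then reacted for 2 h.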
# The depositor's hits bear a star; ? = inconclusive; · = no result shown; [ ] = dose if it differs, or a comment. An excerpt weighted towards active compounds, which were near 11% of everything screened. Calls come from the whole dose curve; as a rule, active = well fitted inhibition curve with a large enough effect; inconclusive = small, poorly fitted or top-dose-only effect; inactive = no such curve, though single readings can be large or run the other way. Potency is the fitted concentration of half-maximal effect.
SMILES,HP1b chromo inh,JMJD2A Tudor,L3MBTL1 block,BAZ2B block,G9a inh
C(=N\Nc1ccc2nncn2n1)/c1ccco1,16%,2%,·,-25%,15%
Cc1ccc(NC(=O)c2oc3ccccc3c2NC(=O)c2ccc(F)c(F)c2)cc1,67%,-2%,·,1%,17%[59 µM]
O=C(Nc1ccc2c(c1)OCO2)c1cc2ncc(Br)cn2n1,?,?,·,50µM*,?
CCC(C)n1c(/C=C/c2ccccc2)nc2ccccc21 (stereo unspecified),97%,77%,51%,95%,77%[59 µM]
COc1ccc(NC(=O)c2ocnc2C)cc1OC,-24%,-28%,2%,-2%,-2%[59 µM]
CCOc1ccc(CCNC(=O)c2ccc3c(Cl)c4c(nc3c2)CCCC4)cc1,16%,-11%,·,-11%,-42%[59 µM]
COc1cccc(/C=C/C(=O)c2ccc(NS(=O)(=O)c3ccc(C)cc3)cc2)c1,-18%,?,-5%,?,2.5µM*
CN(C)c1ccc(NC(=O)COC(=O)c2ccc3c(c2)OCO3)cc1,?,?,-7%,·,·
Cc1[nH]c(=S)[nH]c(=O)c1Cc1ccccc1,36%,-23%,1%,2%,50µM*
CN(C)CCCN1c2ccccc2Sc2ccc3ccccc3c21,7%,-33%,·,·,·
Cc1cnc(NC(=O)c2cccc(S(=O)(=O)N3CCOCC3)c2)s1,42%,-3%,0%,-5%,7.1µM*
COc1cccc(C2NC(=O)NC(C)=C2C(=O)Nc2ccccc2C)c1 (stereo unspecified),·,·,-1%,7%,10%[59 µM]
CCN1CCN(c2nc(C)nc3c2sc(=S)n3C)CC1,-14%,?,11%,-5%,6.3µM*
C=CC1=C(C(=O)O)N2C(=O)[C@@H](NC(=O)C(N=O)c3csc(N)n3)[C@H]2SC1 (stereo partly specified),·,·,·,·,1%[59 µM]
Cc1ccccc1CNC(=O)c1ccc(CS(=O)Cc2ccc(Cl)cc2)o1 (stereo unspecified),5%,-18%,·,-23%,-29%[59 µM]
Cc1ccc(Sc2c(C)nn(-c3ccccc3)c2OC(=O)CC(C)C)cc1,77%,16%,·,7%,8.9µM*
Cc1ccccc1-n1c(-c2ccc(Cl)cc2)cnc1SCC(=O)NC1CCS(=O)(=O)C1 (stereo unspecified),-29%,?,-3%,50µM*,8.9µM*
Cc1cc(OCCCSc2nc(-c3ccc(C(C)(C)C)cc3)nc3cc(=O)[nH]n23)ccc1Cl,?,32µM*,·,28µM*,-1%[59 µM]
Cc1ccc(C2=NOC(=O)/C2=C\c2ccccc2)cc1,40%,-12%,·,·,·
CSc1oc(-c2ccco2)nc1S(=O)(=O)c1ccc(C)cc1,13%,-12%,·,-4%,28µM*
Cc1cc(NC(=O)c2ccccc2)ncc1NC(=O)c1ccco1,18%,-11%,1%,-13%,25µM*
Cc1c(C(=O)Nc2ccc(F)cc2F)oc2ccc3c(c12)C(=O)CC(C)(C)O3,18%,-15%,·,?,-33%[59 µM]
CC(C)(C)OC(=O)N1CCC(c2c(C(=O)Nc3ccc4c(c3)OCCO4)cnn2-c2ccc(F)cc2F)CC1,-2%,-24%,·,-1%[57.1 µM],?
Cc1cc(C)cc(NC(=O)CN(C)S(=O)(=O)c2ccc3[nH]c4c(c3c2)CCCC4)c1,8%,?,·,-35%,?
O=C(CCCOc1ccccc1)NCCc1ccccc1,35%,-6%,12%,3%,4%
SMILES,HP1b chromo inh,JMJD2A Tudor,L3MBTL1 block,BAZ2B block,G9a inh
COc1ccccc1N1CCN(/N=C\c2ccc(C)o2)CC1,?,-28%,-5%,-8%[57.1 µM],?
Cc1cc(NS(=O)(=O)c2ccc(NC(=O)c3cnc4scc(C)n4c3=O)cc2)nc(C)n1,18%,-19%,20%,9%,?
CC(C)C(=O)Nc1ccc(NC(=O)c2ccccn2)cn1,14%,?,6%,-5%,25µM*
COc1ccc(NC(=O)Nc2ccc(Cc3ccncc3)cc2)c(OC)c1,?,?,-8%,50µM*,?
COc1ccccc1-c1nc(S(=O)(=O)c2ccc(Cl)cc2)c(N(C)C)o1,?,?,·,?,2.8µM*
COc1ccc(N2CCN(CC(=O)c3ccccc3)CC2)cc1,-2%,?,·,-21%,11µM*
COc1cc(/C=N/Nc2ccccc2[N+](=O)[O-])cc(OC)c1O,-10%,-25%,?,?,7.1µM*
CCOc1ccccc1-c1noc(CCCC(=O)Nc2cccc(C(F)(F)F)c2)n1,10%,-11%,·,13%,-1%[59 µM]
COc1ccc(NC(=O)NC(C)(C(F)(F)F)C(F)(F)F)cc1,-3%,16µM*,-3%,-3%[57.1 µM],-3%
Cc1cn(C2CCCO2)c(=O)nc1N (stereo unspecified),50%,5%,·,·,·
CC(C)CCN(C(=O)c1ccc(N2CCCC2=O)cc1)c1c(N)n(Cc2ccccc2)c(=O)[nH]c1=O,32%,-7%,3%,11%,-4%
COc1cc(/C=C2/C(=N)N3N=C(CC(=O)N4CCOCC4)SC3=NC2=O)ccc1OCc1ccc(F)cc1,10%,4.5µM*,·,-23%,12%
CCCc1cc(=O)n2[nH]c(-c3cc(OC)c(OC)c(OC)c3)nc2n1,52%,7%,-2%,8%,45µM*
Brc1cccc(CSc2nnc(-c3ccncc3)o2)c1,58%,4%,·,27%,45µM*
COc1cc(/C=C2/C(=N)N3C(=NC2=O)SN=C3S(C)(=O)=O)ccc1OS(=O)(=O)c1ccccc1,·,·,·,50µM*,25µM*
CN(C)S(=O)(=O)c1cccc(NC(=O)CSc2cccc3cccnc23)c1,-7%,?,·,56µM*,56µM*
COc1ccc(CCN2C(=O)N(c3ccc(C)cc3)C(=O)C2CC(=O)Nc2ccc(F)cc2)cc1 (stereo unspecified),24%,-22%,·,-9%,-33%[59 µM]
S=c1[nH]c2ccccc2n2cccc12,49%,4%,1%,-1%,-3%
O=C(O)COc1cccc(/C=C2/SC(=S)N(Cc3ccccc3)C2=O)c1,-36%,50µM*,·,?,45µM*
CC(=O)N/C(=N/c1nc(C)cc(C)n1)Nc1ccc(NC(C)=O)cc1,18%,-3%,-10%,3%,-5%[12.7 µM]
